Data from PubChem BioAssay AID1159580 (chemical genetic matrix, 2015).
Among all 5,500 compounds or so, about 2,000 (36%) were called active. Another 18% or so got no clear call; they are omitted. Cut-off read from the data, not from the text of the source: active = normalized growth mostly below about 0.91 (no sharp cut-off); inconclusive = no clear call, values can overlap the other calls; inactive = mostly above about 0.92. The list shows a part of the results.

Assay: chemical genetic growth profiling, strain panel (AID 1159580);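 note: tested at 20 µM; growth read once vehicle control cultures reached saturation at 30 °C; 1 = growth at the plate median or of vehicle wells; lower values mean less growth of the strain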
Conditions: growth OD

Measured: normalized growth

COc1ccc(C(=O)c2ccccc2O)c(O)c1
active: S. cerevisiae deletion strains, locus YKL085W, strain MDH1 (second series), active compounds read low 0.905 | S. cerevisiae deletion strains, locus YKL085W, strain MDH1, active compounds read low 0.905 | S. cerevisiae deletion strains, locus YKL160W, strain elf1, active compounds read low 0.896 | S. cerevisiae deletion strains, locus YKR001C, strain vps1, active compounds read low 0.71 | S. cerevisiae deletion strains, locus YKR026C, strain gcn3, active compounds read low 0.894 | S. cerevisiae deletion strains, locus YKR091W, strain srl3, active compounds read low 0.901 | S. cerevisiae deletion strains, locus YLL026W, active compounds read low 0.88 | S. cerevisiae deletion strains, locus YLL041C, strain sdh2, active compounds read low 0.885 | S. cerevisiae deletion strains, locus YLR027C, strain aat2, active compounds read low 0.875 | S. cerevisiae deletion strains, locus YLR039C, strain RIC1, active compounds read low 0.63 | S. cerevisiae deletion strains, locus YLR221C, strain rsa3, active compounds read low 0.891 | S. cerevisiae deletion strains, locus YLR258W, strain gsy2, active compounds read low 0.869 | S. cerevisiae deletion strains, locus YLR262C, strain YPT6 (second series), active compounds read low 0.46 | S. cerevisiae deletion strains, locus YLR262C, strain YPT6, active compounds read low 0.562 | S. cerevisiae deletion strains, locus YLR320W, strain mms22, active compounds read low 0.717 | S. cerevisiae deletion strains, locus YLR342W, strain FKS1, active compounds read low 0.872 | S. cerevisiae deletion strains, locus YLR370C, strain arc18, active compounds read low 0.841 | S. cerevisiae deletion strains, locus YLR384C, strain iki3, active compounds read low 0.89 | S. cerevisiae deletion strains, locus YLR418C, strain cdc73, active compounds read low 0.821 | S. cerevisiae deletion strains, locus YML120C, strain ndi1, active compounds read low 0.878 | S. cerevisiae deletion strains, locus YML124C, strain tub3, active compounds read low 0.925 | S. cerevisiae deletion strains, locus YMR058W, strain fet3, active compounds read low 0.824 | S. cerevisiae deletion strains, locus YMR129W, active compounds read low 0.888 | S. cerevisiae deletion strains, locus YMR205C, strain PFK2, active compounds read low 0.803 | S. cerevisiae deletion strains, locus YMR223W, strain ubp8, active compounds read low 0.873 | S. cerevisiae deletion strains, locus YMR231W, strain pep5, active compounds read low 0.895 | S. cerevisiae deletion strains, locus YNL071W, strain lat1, active compounds read low 0.75 | S. cerevisiae deletion strains, locus YNL209W, strain ssb2, active compounds read low 0.913 | S. cerevisiae deletion strains, locus YNL233W, strain BNI4, active compounds read low 0.869 | S. cerevisiae deletion strains, locus YNL248C, strain rpa49, active compounds read low 0.858 | S. cerevisiae deletion strains, locus YNL271C, strain bni1, active compounds read low 0.91 | S. cerevisiae deletion strains, locus YNL298W, strain CLA4, active compounds read low 0.899 | S. cerevisiae deletion strains, locus YNL307C, strain MCK1, active compounds read low 0.874 | S. cerevisiae deletion strains, locus YNL322C, strain KRE1 (second series), active compounds read low 0.888 | S. cerevisiae deletion strains, locus YNR049C, strain mso1, active compounds read low 0.889 | S. cerevisiae deletion strains, locus YOL147C, strain pex11, active compounds read low 0.924 | S. cerevisiae deletion strains, locus YOR001W, strain rrp6, active compounds read low 0.794 | S. cerevisiae deletion strains, locus YOR070C, strain gyp1, active compounds read low 0.913 | S. cerevisiae deletion strains, locus YOR083W, strain WHI5, active compounds read low 0.884 | S. cerevisiae deletion strains, locus YOR106W, strain vam3, active compounds read low 0.866 | S. cerevisiae deletion strains, locus YOR184W, strain ser1, active compounds read low 0.754 | S. cerevisiae deletion strains, locus YOR265W, strain rbl2, active compounds read low 0.891 | S. cerevisiae deletion strains, locus YOR270C, strain vph1, active compounds read low 0.469 | S. cerevisiae deletion strains, locus YOR290C, strain snf2, active compounds read low 0.803 | S. cerevisiae deletion strains, locus YPL051W, strain arl3, active compounds read low 0.729 | S. cerevisiae deletion strains, locus YPL078C, strain atp4, active compounds read low 0.79 | S. cerevisiae deletion strains, locus YPL240C, strain hsp82, active compounds read low 0.901 | S. cerevisiae deletion strains, locus YPR141C, strain kar3, active compounds read low 0.905 | S. cerevisiae deletion strains, strain wtn01, active compounds read low 0.891
inactive: S. cerevisiae deletion strains, locus YJR066W, strain TOR1, active compounds read low 0.901 | S. cerevisiae deletion strains, locus YKL009W, strain mrt4, active compounds read low 0.895 | S. cerevisiae deletion strains, locus YKL068W, active compounds read low 0.944 | S. cerevisiae deletion strains, locus YKL190W, strain CNB1, active compounds read low 0.963 | S. cerevisiae deletion strains, locus YLL001W, strain dnm1, active compounds read low 0.92 | S. cerevisiae deletion strains, locus YLR058C, strain SHM2, active compounds read low 0.919 | S. cerevisiae deletion strains, locus YLR102C, strain apc9, active compounds read low 0.948 | S. cerevisiae deletion strains, locus YLR113W, strain HOG1, active compounds read low 0.907 | S. cerevisiae deletion strains, locus YLR268W, strain sec22, active compounds read low 0.938 | S. cerevisiae deletion strains, locus YLR330W, strain CHS5, active compounds read low 0.923 | S. cerevisiae deletion strains, locus YLR342W, strain FKS1 (second series), active compounds read low 0.838 | S. cerevisiae deletion strains, locus YLR357W, strain rsc2, active compounds read low 0.986 | S. cerevisiae deletion strains, locus YLR371W, strain rom2, active compounds read low 0.91 | S. cerevisiae deletion strains, locus YML016C, strain PPZ1, active compounds read low 0.93 | S. cerevisiae deletion strains, locus YML032C, strain rad52, active compounds read low 0.923 | S. cerevisiae deletion strains, locus YMR078C, strain ctf18, active compounds read low 0.913 | S. cerevisiae deletion strains, locus YMR125W, strain sto1, active compounds read low 0.915 | S. cerevisiae deletion strains, locus YMR263W, strain SAP30, active compounds read low 0.903 | S. cerevisiae deletion strains, locus YMR307W, strain GAS1, active compounds read low 0.852 | S. cerevisiae deletion strains, locus YNL067W, strain RPL9B, active compounds read low 0.892 | S. cerevisiae deletion strains, locus YNL128W, strain TEP1, active compounds read low 0.948 | S. cerevisiae deletion strains, locus YNL183C, strain NPR1, active compounds read low 0.908 | S. cerevisiae deletion strains, locus YNL250W, strain rad50, active compounds read low 0.951 | S. cerevisiae deletion strains, locus YNL322C, strain KRE1, active compounds read low 0.983 | S. cerevisiae deletion strains, locus YNR052C, strain pop2, active compounds read low 0.96 | S. cerevisiae deletion strains, locus YOL006C, strain TOP1, active compounds read low 0.564 | S. cerevisiae deletion strains, locus YOL012C, strain htz1 1.21 | S. cerevisiae deletion strains, locus YOR061W, strain CKA2, active compounds read low 0.945 | S. cerevisiae deletion strains, locus YOR069W, strain VPS5, active compounds read low 0.955 | S. cerevisiae deletion strains, locus YOR080W, strain dia2, active compounds read low 0.919 | S. cerevisiae deletion strains, locus YOR136W, strain idh2, active compounds read low 0.961 | S. cerevisiae deletion strains, locus YOR144C, strain elg1, active compounds read low 0.938 | S. cerevisiae deletion strains, locus YOR231W, strain MKK1, active compounds read low 0.958 | S. cerevisiae deletion strains, locus YOR316C, strain cot1, active compounds read low 0.936 | S. cerevisiae deletion strains, locus YPL055C, strain LGE1, active compounds read low 0.9 | S. cerevisiae deletion strains, locus YPL106C, strain sse1, active compounds read low 0.935 | S. cerevisiae deletion strains, locus YPL241C, strain CIN2, active compounds read low 0.972 | S. cerevisiae deletion strains, locus YPL256C, strain CLN2, active compounds read low 0.918 | S. cerevisiae deletion strains, locus YPR119W, strain clb2, active compounds read low 0.931 | S. cerevisiae deletion strains, locus YPR163C, strain tif3, active compounds read low 0.968 | S. cerevisiae deletion strains, locus YPR167C, strain met16, active compounds read low 0.925 | S. cerevisiae strains, strain wild type, active compounds read low 0.951
